In PubChem BioAssay (NCATS):
Results filed as inconclusive are left out. Activity calls are given as the source filed them. The call rests on the fitted dose curve; in most records, active means well fitted inhibition curve with a large enough effect; inconclusive means small, poorly fitted or top-dose-only effect; inactive means flat fitted curve, though single readings scatter.

assay: P-glycoprotein substrates identified in KB-8-5-11 adenocarcinoma cell line, qHTS therapeutic library screen (AID 1346987); conditions: KB-8-5-11 (P-gp overexpressing) viability, CellTiter-Glo, 72 h; series mostly up to 44.5 µM; further: nearly all actives have a fitted effect of over 65% in size
Procedure, shortened: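 Luminescence from CellTiter-Glo, read 5 min after addition, quantified survival of KB-8-5-11 (P-gp-overexpressing) cells exposed to compounds for 72 h. AC50 was derived from concentration-response curves.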
Potency means the concentration at half of the fitted maximal effect.

| Structure (SMILES) | Potency |
| --- | --- |
| C=C1C(=O)O[C@@H]2C[C@@H](C)[C@]34C[C@]5(C(=O)O[C@H]6CC(C)=C([C@H](C)CCCO)[C@H](OC(=O)C(C)CC)[C@H]65)[C@@H](C(C)=C3C[C@@H]12)[C@H]4OC(C)=O (stereo partly specified) | 5.44 µM (active) |
| Fc1ccccc1CNCc1ccc(-c2ccnc3[nH]ccc23)cc1 | 11.6 µM (active) |
| CC[C@H]1OC(=O)[C@H](C)[C@@H](O[C@H]2C[C@@](C)(OC)[C@@H](O)[C@H](C)O2)[C@H](C)[C@@H](O[C@@H]2O[C@H](C)C[C@H](N(C)C)[C@H]2O)[C@](C)(O)C[C@@H](C)/C(=N/OCOCCOC)[C@H](C)[C@@H](O)[C@]1(C)O | inactive |
| C[C@@H](CN1CCC(n2c(=O)[nH]c3cc(Cl)ccc32)CC1)NC(=O)c1ccc2ccccc2c1 | 18.4 µM (active) |
| COc1ccc2c(c1)CN(C(=O)CCN1CCC(Cc3ccccc3)CC1)CCS2 | 6.32 µM (active) |
| CCC(=O)Nc1cccc(Oc2nc(Nc3ccc(N4CCN(C)CC4)cc3OC)ncc2Cl)c1 | 16.4 µM (active) |
| Cc1cc(CN)cc(C)c1NC(=O)c1ccc(-c2cc(Cl)ccc2Cl)o1 | 20.6 µM (active) |
| C=C1C(=O)O[C@@H]2C[C@@]3(C)CCC[C@H](C)C3=C[C@H]12 | 14.6 µM (active) |
| Cn1nccc1Nc1nccc(-c2ccn([C@H](CO)c3ccc(Cl)c(F)c3)c(=O)c2)n1 | inactive |
| COc1cccc(NC[C@@H](O)Cn2c3ccc(Br)cc3c3cc(Br)ccc32)c1 | 23.1 µM (active) |
| C[C@H](NC(=O)C(C)(C)Oc1ccc(C(F)(F)F)cn1)[C@@H](Cc1ccc(Cl)cc1)c1cccc(C#N)c1 | 14.6 µM (active) |
